BRCA1 expr act – increases BRCA1 expression | MCF7-BRCA1-FFLuc reporter, luminescence, 48 h; response scale: scaled: vehicle 0%, 10 µM genistein 100% | Potency, µM (highest dose often 46.1 µM), for inactives: at the highest dose activation, most hits filed as activators | actives 1.1% (n = 380,000) | AID 624202; further: potency means the concentration at half of the fitted maximal effect; nearly all actives have a fitted effect of over 80% in size
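Compounds are tested at multiple concentrations on MCF7 BRCA1-luciferase reporter cells seeded at 2000 per well; after 48 h, a single luminescence end-point is taken and curves fitted to the normalized data.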
ELG1 repair inh – blocks ELG1-dependent DNA repair in HEK293T cells; HEK293T ELG1-luciferase reporter, luminescence, 16 h; DNA damage induced by 5-fluorouridine; Potency, µM (series often up to 46.1 µM), for the others: at the highest dose activity change, negative = inhibition, most hits filed as inhibitors; actives 2.3% (n = 330,000); AID 504467; further: potency means the concentration at half of the fitted maximal effect; on the % scale 0 is the no-effect control and ±100 the full control effect; nearly all actives have a fitted effect of over 55% in size
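5-Fluorouridine DNA damage + compound/DMSO, 2,000 cells/well, 16 h, 37 °C/5% CO2. ONE-Glo, 30 min RT, luminescence. Readout = decrease in reporter signal.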
RORgamma inh – inhibitors of mouse ROR gamma transcriptional activity; P51450; Potency, µM (series often up to 53.6 µM), inactives show at the top dose activity change, negative = inhibition, usual class: inhibitors; actives 5.4% (n = 310,000); Drosophila S2 Gal4-RORgamma UAS-luciferase reporter, 20 h; further: potency means the concentration at half of the fitted maximal effect; on the % scale 0 is the no-effect control and ±100 the full control effect; nearly all actives have a fitted effect of over 60% in size
Target sequence (P51450 whole entry, looked up, the tested form may be a part): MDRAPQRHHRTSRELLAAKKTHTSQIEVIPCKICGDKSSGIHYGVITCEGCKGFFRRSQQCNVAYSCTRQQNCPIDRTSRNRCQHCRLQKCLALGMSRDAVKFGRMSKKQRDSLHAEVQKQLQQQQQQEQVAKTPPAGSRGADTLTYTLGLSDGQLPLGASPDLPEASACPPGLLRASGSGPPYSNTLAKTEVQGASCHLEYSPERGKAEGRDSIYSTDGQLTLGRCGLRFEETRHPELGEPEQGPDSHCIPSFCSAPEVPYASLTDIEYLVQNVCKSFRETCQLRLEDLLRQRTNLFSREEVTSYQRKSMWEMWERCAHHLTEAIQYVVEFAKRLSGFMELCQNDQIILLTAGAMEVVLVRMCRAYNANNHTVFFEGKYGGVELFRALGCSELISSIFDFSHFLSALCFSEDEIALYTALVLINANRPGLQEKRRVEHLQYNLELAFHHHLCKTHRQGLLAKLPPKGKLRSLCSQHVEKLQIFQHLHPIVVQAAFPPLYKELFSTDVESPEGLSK
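Read-out: Photinus luciferase luminescence; inhibitors lower reporter signal. Insect Schneider cells with Gal4-ROR gamma fusion under metallothionein promoter, UAS reporter; 700 uM final copper sulfate induction, 20 hr, ambient temperature.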
Giardia killer – Giardia lamblia killing; actives 0.15% (n = 340,000); Giardia lamblia trophozoite viability; activity change, % at 7.66 µM, hits read low; in the data active means activity change below about -80%; inconclusive means between about -30% and that limit;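 further: parasites exposed to compound for two days anaerobically before the ATP read; on the % scale 0 is the no-effect control and ±100 the full control effect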
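Each well holds 100 Giardia trophozoites and compound. After two days (48 hrs) at 37 deg C in anaerobic conditions, ATP is quantified by luminescence.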
p53 reactivation – mutant p53 re-activation in reporter cells; H1299 p53-A138V BP100-luciferase reporter, luminescence, 24 h; Potency, µM (doses to about 92.2 µM), without a hit: at the top dose activity change, positive = activation, actives largely listed as activators; actives 0.063% (n = 320,000); further: potency means the concentration at half of the fitted maximal effect; % of control where 0% means no effect; nearly all actives have a fitted effect of over 45% in size
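H1299 (p53-null), stable ts p53-A138V + BP100-Luc; 1000 cells/well, Opti-MEM/10% FBS; cpd 4 pt, 1:5; 24 h, 37 deg C, 5% CO2; detection reagent 10 min RT; luminescence.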
VP16 counter – Gal4-VP16 reporter inhibition counter-screen; Drosophila S2 Gal4-VP16 UAS-luciferase, luminescence, 20 h; Potency, µM (highest dose often 53.6 µM), for the others: at the top dose activity, negative = inhibition, most hits filed as inhibitors; actives 3.5% (n = 310,000);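 further: Gal4-VP16 expression switched on by copper sulfate through the metallothionein promoter; potency means the concentration at half of the fitted maximal effect; on the % scale 0 is the no-effect control and ±100 the full control effect; nearly all actives have a fitted effect of over 50% in size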
Active calls of the source: *; ? = inconclusive; . = no result shown; [ ] = dose if it differs, or a comment. In the library only some 7.6% were active in any assay of this set; here they are far more common. Unless noted, the call rests on the fitted dose curve; in most records, active means well fitted curve in the direction sought with a large enough effect; inconclusive means small, poorly fitted or top-dose-only effect, or another doubt; inactive means no such curve, though single readings can be large; an effect the other way counts as inactive or inconclusive.

SMILES	BRCA1 expr act	ELG1 repair inh	RORgamma inh	Giardia killer	p53 reactivation	VP16 counter
COc1cccc2cc(C(=O)c3ccccc3)oc12	45.0%	?	2.7%	-7.1	19.6%	?
CCCCCCCC1c2c(c(C)c(C)oc2=O)Oc2c(C)c(C)oc(=O)c21	3.8%	-11.0%	.	-5.2	5.4%	.
COc1ccc(C(=O)Nc2ccc3ccccc3n2)c(OC)c1OC	?	?	8.91µM*	?	-9.2%	10µM*
CCn1c(-c2cc(-c3cccc(OC)c3)nc3ccccc23)n[nH]c1=S	-22.4%	-5.0%	5.01µM*	-4.7	-5.2%	?
O=C(Nc1ccc(Cl)cc1)N1CCOC12CCCCC2	61.2%	5.0%	32.0%	-7.6	-4.0%	-0.1%
COCC(=O)N1CCC2(CCN(Cc3ccncc3)CC2)CC1	.	.	4.5%	.	.	21.1%
O=C1c2ccccc2C(=O)N1c1nc(-c2ccc(Cl)cc2)cs1	0.0%	.	.	.	.	.
CCN1C(=O)CCC(C(=O)O)C1c1ccc(OC)cc1 (configuration not stated)	0.0%	11.9%	18.6%	37.5	1.5%	-1.7%
COc1ccc(OC)c(NS(=O)(=O)c2ccc3[nH]c4c(c3c2)CCCCC4)c1	-49.0%	.	.	.	.	.
Cc1ccc(C(=O)N/N=C/c2cc(C)n(-c3ccc(Br)cc3)c2C)cc1[N+](=O)[O-]	-69.5%	?	0.398µM*	49.7	-3.4%	1.41µM*
CCOCc1c(C(=O)Nc2ccccc2N2CCN(C)CC2)oc2ccccc12	-47.1%	?	.	2.8	-11.2%	.
Cc1ccc(-n2nc3c(c2NC(=O)/C=C\c2ccc4c(c2)OCO4)CSC3)cc1	-1.9%	-22.1%	18.9%	7.6	-0.9%	-3.9%
CC(C)(C)NC(=S)NNC(=O)[C@H]1C[C@@H]1c1ccccc1	39.0%	6.4%	0.562µM*	-9.4	1.4%	-22.8%
CC(=O)c1cc(Cl)ccc1OCC(=O)Nc1cccc(S(=O)(=O)N2CCCC2)c1	3.2%	-11.7%	.	19.7	16.1%	.
Clc1nc(-c2ccccc2)c2ccccc2n1	1.5%	8.7%	-16.4%	-7.3	-63.9%	3.8%
Cn1cc(-c2nnc(-c3ccccc3)o2)c2ccccc21	4.3%	?	1.41µM*	-14.8	22.3%	?
CCCCc1cc(=O)oc2cc(C)cc(OC(C)C(=O)NCc3ccccn3)c12 (configuration not stated)	-42.6%	-11.1%	-11.8%	?	-9.1%	-2.0%
O=C(COc1ccc(Cl)cc1Cl)Nc1cccc(-c2ccc(N3CCOCC3)nn2)c1	1.41µM*	?	.	-14.5	10.4%	.
Cc1ccc(-c2nc3sc(CCNC(=O)c4ccc(Br)o4)c(C)n3n2)cc1	31.9%	.	.	.	.	.
CCCS(=O)(=O)c1nc(S(=O)(=O)c2ccc(C)cc2)c(N2CCCC2)s1	-14.5%	-7.6%	-15.1%	-8.0	-2.5%	-1.1%
CCN(CC)S(=O)(=O)c1ccc(N2CCOCC2)c(NC(=O)Cc2ccc(Cl)cc2)c1	-10.0%	?	?	1.3	-1.7%	-8.4%
Cc1ccc(NC(=O)CSc2ccccc2)cc1S(=O)(=O)N1CCOCC1	-8.6%	-8.8%	.	-9.7	1.8%	.
CCn1c(C(=O)N2CCCC(C(=O)NCCc3ccc(C)cc3)C2)cc2sccc21 (configuration not stated)	-91.3%	18.4µM*	?	-27.7	-16.2%	-6.8%
Cn1nc(-c2ccc(C(=O)Nc3cccc(C(F)(F)F)c3)cc2)c2ccccc2c1=O	14.3%	.	.	.	.	.
COc1ccc(Nc2ccc3c(c2)=NC2(CCCCC2)[N+]=3[O-])cc1	-82.7%	?	11.2µM*	1.1	-13.6%	11.2µM*
SMILES	BRCA1 expr act	ELG1 repair inh	RORgamma inh	Giardia killer	p53 reactivation	VP16 counter
Cn1cc(CNCc2ccc(-n3cccn3)cc2)c(-c2ccccc2F)n1	-22.9%	?	?	20.0	-3.1%	11.2µM*
Cc1nn(Cc2ccc(Cl)cc2)c(C)c1NC(=O)c1noc2c1CCCCC2	-38.7%	23.1µM*	36.5%	-10.4	-2.9%	-1.9%
O=C(O)c1cc(NC(=O)C2CCCO2)cc(NC(=O)C2CCCO2)c1 (configuration not stated)	-2.5%	1.8%	-7.1%	6.5	0.7%	-7.8%
Cc1ccc(S(=O)(=O)N2CCCC(C(=O)NC3CC3)C2)cc1 (configuration not stated)	-4.1%	3.9%	-29.5%	-2.7	-3.3%	13.2%
O=C(c1ccc(F)cc1)N1CCC(c2ccccc2)C1 (configuration not stated)	6.31µM*	?	0.7%	-2.6	15.5%	6.8%
O=C(Nc1ccccc1Cl)N1CCN(c2ccc3nnc(-c4ccc(F)cc4)n3n2)CC1	-47.0%	20.6µM*	37.5%	4.0	-14.7%	-11.0%
CCOc1ccc(S(=O)(=O)NCc2ccncc2)cc1NC(=O)c1ccccc1	-44.1%	4.11µM*	.	-3.1	-2.6%	.
COc1ccc(-c2nn(-c3ccccc3)cc2/C=N/NC(=O)c2ccc(Br)o2)cc1	-69.0%	?	1.26µM*	-0.6	0.6%	3.98µM*
Cc1ccc(-n2cccc2C(=S)N=P(N(C)C)(N(C)C)N(C)C)cc1	-80.9%	3.1%	2.24µM*	-27.3	-8.1%	6.31µM*
COC(=O)c1c(NC(=S)NC(=O)c2ccco2)sc2c1CCCC2	0.3%	?	2.51µM*	16.6	1.4%	?
CCCN(CCC)C(=O)c1cc(-c2ccc3c(c2)OCO3)nc2ccccc12	-62.6%	18.4µM*	33.1%	-14.2	-0.5%	-10.6%
CC(C)c1ccc(N2C(=O)CC(NNC(=O)c3ccccc3Cl)C2=O)cc1 (configuration not stated)	1.0%	-2.3%	?	-19.2	-2.4%	3.16µM*
COc1ccc(-c2nn(-c3ccccc3)cc2C(=O)O)cc1	1.4%	1.4%	4.1%	8.0	0.5%	-27.0%
CCOC(=O)c1c(S(=O)(=O)Nc2ccc(F)cc2Cl)c(C)n(C)c1C	-20.9%	3.9%	-1.2%	-6.4	-9.4%	7.8%

Screens: PubChem, National Center for Advancing Translational Sciences (NCATS)
